High-throughput results (PubChem BioAssay)
Hits are enriched below; roughly 5.1% of the tested compounds scored in any of these assays.
KDM4E inh: JMJD2E (human) inhibition; 230,000 compounds, 1.6% hits; Potency, µM (highest dose often 57.1 µM), inactives show top-dose activity change, negative = inhibition, usual class: inhibitors; JMJD2E catalytic domain, FDH-coupled NADH fluorescence (FDH is formaldehyde dehydrogenase); B2RXH2; AID 2147; active = well fitted inhibition curve with a large enough effect, not every such curve was filed as active; inconclusive = small, poorly fitted or top-dose-only effect, or another doubt; inactive = no such curve, though single readings can be large or run the other way;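 also: potency is read from the fitted curve at half-maximal effect; 0% = wells with enzyme and -100% = buffer wells without enzyme; nearly all actives have a fitted effect of over 50% in size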
Target sequence (B2RXH2 1-337 limits assumed): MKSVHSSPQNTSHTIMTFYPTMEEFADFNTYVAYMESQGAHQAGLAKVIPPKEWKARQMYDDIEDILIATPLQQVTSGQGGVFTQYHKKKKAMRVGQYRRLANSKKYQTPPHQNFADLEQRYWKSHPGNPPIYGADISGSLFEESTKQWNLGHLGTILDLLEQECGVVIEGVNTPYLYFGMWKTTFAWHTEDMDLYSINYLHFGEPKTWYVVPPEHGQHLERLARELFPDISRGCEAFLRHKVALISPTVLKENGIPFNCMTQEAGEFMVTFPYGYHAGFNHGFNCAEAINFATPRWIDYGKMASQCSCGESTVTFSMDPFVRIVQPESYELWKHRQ
Tau fibril ThT: tau fibrillization inhibition (ThT binding). P10636. recombinant tau K18 P301L, heparin-induced fibrillization, ThT fluorescence. Potency, µM (series often up to 57.4 µM), without a hit: at the top dose activity, negative = inhibition, actives largely listed as inhibitors. 270,000 compounds, 2.1% hits. AID 1460; also: potency is read from the fitted curve at half-maximal effect; nearly all actives have a fitted effect of over 55% in size
Target sequence (P10636 561-689 P618L limits assumed): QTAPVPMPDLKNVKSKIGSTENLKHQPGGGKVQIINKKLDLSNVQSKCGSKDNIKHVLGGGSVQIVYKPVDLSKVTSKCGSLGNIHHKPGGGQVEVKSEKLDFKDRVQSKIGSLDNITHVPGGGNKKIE
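K18 P301L tau (15 uM + 0.24 uM Alexa 594-tagged), heparin 20 uM, NaOAc pH 7, 6 h 37 C; ThT 30 uM, 1 h RT, ex 450/em 510 nm.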
Tau fluor counter: counter-screen for tau fibril formation inhibitors; Potency, µM (series often up to 57.7 µM), without a hit: at the top dose activity change, negative = decrease; AID 1463; tau K18 P301L (four-repeat tau fragment) Alexa594 fluorescence, heparin fibrillization; 280,000 compounds, 0.93% hits; also: potency is read from the fitted curve at half-maximal effect; nearly all actives have a fitted effect of over 55% in size
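Human K18 P301L tau (15 uM unlabeled plus 0.24 uM Alexa 594-labeled, final) in 100 mM sodium acetate pH 7 was mixed with compound and 20 uM heparin and incubated 6 hr at 37 C.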
Tau FP inhib: tau fibrillization inhibition (FP); K18 P301L tau heparin fibrillization, Alexa594 FP, 6 h; Potency, µM (titrated, usually from 57.7 µM), without a hit: at the top dose activity, negative = inhibition, usual class: inhibitors; AID 1468; 280,000 compounds, 0.39% hits; also: potency is read from the fitted curve at half-maximal effect; nearly all actives have a fitted effect of over 55% in size
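Human K18 P301L fragment (15 uM unlabeled plus 0.24 uM Alexa 594-labeled) in 100 mM sodium acetate pH 7 with compound, aggregation induced by 20 uM heparin for 6 hr at 37 C. ThT (30 uM) added for 1 hr, then Alexa 594 FP read.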
PNC inhibitor: perinucleolar compartment assembly inhibition; PC3M PTB-GFP, PNC prevalence imaging, 16 h; stronger effect = lower value; activity change (PNC), negative = inhibition, % at 10 µM; 140,000 compounds, 3.1% hits;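 active = readout at or below -70, meaning at least 70% loss of cells showing the perinucleolar compartment, a nuclear body marking cancer cells; inconclusive = readout between -30 and a set limit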;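 also: plate controls were DMSO wells for no effect and camptothecin positive control wells for full effect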
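Compounds are pinned in duplicate onto adhered PC3M cells stably expressing GFP-tagged PTB and incubated 16 h at 37 C. Cells are then fixed, nuclei stained with Hoechst, and PNC-positive cells counted.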
NPSR antagonist: antagonists of human neuropeptide S receptor cAMP signaling. Q6W5P4. CHO-NPSR cells, cAMP TR-FRET, antagonist mode. Potency, µM (top dose mostly 38.3 µM), for the others: at the top dose activity change, negative = inhibition, actives largely listed as inhibitors. 220,000 compounds, 1% hits. AID 1461; also: potency is read from the fitted curve at half-maximal effect; nearly all actives have a fitted effect of over 50% in size
* = called active by the depositor; ? = inconclusive; . = no result shown; [ ] = another dose, or the depositor's remark. Unless noted, calls follow the shape of the dose curve; as a rule, active = well fitted curve in the direction sought with a large enough effect; inconclusive = small, poorly fitted or top-dose-only effect, or another doubt; inactive = no such curve, though single readings can be large; an effect the other way counts as inactive or inconclusive. Unless noted, % is scaled to controls: 0 for no effect and ±100 for the full control effect.

SMILES | KDM4E inh | Tau fibril ThT | Tau fluor counter | Tau FP inhib | PNC inhibitor | NPSR antagonist
CCN(CC)c1ccc(CC2C(=O)N(C)C(=O)N(C)C2=O)cc1 | -4% | ? | 25µM*[fluorescent] | ? | ? | -3%
COc1ccc(OC)c(-n2c(O)c(/C=C3\C(C)=Nc4ccccc43)c(=O)[nH]c2=O)c1 | -9% | . | -23% | -11% | . | -7%
Nc1c(C(=O)Nc2ccc(Cl)cc2)sc2nc3c(cc12)N1CCC3CC1 | . | ? | ? | -22% | . | .
COc1ccc(N2C(=O)/C(=C/C=C/c3ccccc3[N+](=O)[O-])C(=O)NC2=S)cc1 | ? | 28µM* | ? | ? | . | 10µM*
COc1ccc(Cn2c(O)c(/C=N/NC(=O)c3ccccc3)c(=O)[nH]c2=O)cc1 | 3% | 13% | 6% | 9% | ? | 12%
CNC(C(=O)c1ccccc1)C(OC)c1ccccc1 (stereo unspecified) | -7% | -6% | -6% | 2% | 43 | -7%[46.1 µM]
O=Cc1ccc(O)c(O)c1 | 4.5µM* | -15% | -9% | -8% | 15 | -24%
CC(C)[C@@]1(NC(=O)[C@@H]2C[C@@H]3c4cccc5[nH]cc(c45)C[C@H]3N(C)C2)O[C@@]2(O)C3CCCN3C(=O)[C@H](Cc3ccccc3)N2C1=O (stereo partly specified) | -9% | ? | 7.1µM*[quencher] | ? | . | ?
C=CCN1C(=O)/C(=C/c2cccs2)C(=O)NC1=S | -4% | ? | ? | 9% | ? | 13µM*
C/C=C(/C)C(=O)O[C@H]1C(C)=C2C([C@@H]1OC(=O)CCCCCCC)[C@@](C)(OC(C)=O)C[C@@H](OC(=O)CCC)[C@@]1(O)[C@H]2OC(=O)[C@@]1(C)O (stereo partly specified) | -12% | ? | -29% | ? | . | ?
Cc1cccc(N2C(=O)CSC23C(=O)N(CC(=O)Nc2cccc(Cl)c2)c2ccccc23)c1 (stereo unspecified) | . | 11% | ? | 25µM* | . | .
CCCCC/C=C\C[C@@H](/C=C/C=C\C/C=C\CCCC(=O)O)OO | 1% | -5% | -1% | 11% | . | .
O=c1c2ccccc2nc(/C=C/c2ccc(O)cc2)n1-c1cccc(O)c1 | ? | 3% | -23% | 0% | . | -13%
Nc1ncnc2c1ncn2[C@@H]1O[C@H](COP(=O)(O)OP(=O)(O)OP(=O)(O)O)[C@H]2OC3(O[C@H]21)C([N+](=O)[O-])=CC(=[N+]([O-])[O-])C=C3[N+](=O)[O-] (stereo partly specified) | . | ? | 8% | 3% | . | .
CCOC(=O)c1ccc(NC(=O)CSc2cc(=O)n(CC)c3ccccc23)cc1 | . | 4% | -22% | ? | . | .
CCCOC(=O)c1cc2c(cn1)[nH]c1ccccc12 | . | ? | ? | -17% | . | .
C/C1=C\[C@@H](C)C/C=C/[C@H]2[C@@H]3O[C@]3(C)[C@@H](C)[C@H]3[C@H](Cc4c[nH]c5ccccc45)NC(=O)[C@]32C(=O)/C=C/C(=O)[C@@H]1O | -1% | 0.89µM* | ? | -19% | . | ?
Cc1o[nH]c(=O)c1C[C@@H](N)C(=O)O | -23% | -9% | -8% | ? | . | .
COC1=CC2C3Cc4ccc(OC)c(O)c4[C@]2(CCN3C)CC1=O (stereo partly specified) | 0% | -2% | 0% | 3% | . | .
O=C(N/N=C/c1c(O)n(CCc2ccccc2)c(=O)[nH]c1=O)c1ccncc1 | 28µM* | ? | -9% | 2% | -5 | 4%[46.1 µM]
CCN1C(=O)c2ccccc2Sc2ccc(NC(=O)Nc3ccc(Br)c(C)c3)cc21 | . | 14% | ? | 16µM* | . | .
O=c1[nH]c(=S)[nH]c(O)c1N=Nc1ccc(SC(F)F)cc1 | -2% | 3.5µM* | -20% | -16% | . | 15%
CN1C(=O)C(=Cc2ccccc2OCCOc2ccc([N+](=O)[O-])cc2)C(=O)N(C)C1=O | -2% | 10µM* | ? | ? | . | -37%
O=C(O)Cc1cccnc1C(=O)O | 1.6µM* | ? | -8% | -10% | . | .
O=P(NS(=O)(=O)c1ccc(Cl)cc1)(Oc1ccccc1)Oc1ccccc1 | -1% | -5% | 0% | 8% | -100* | -3%[46.1 µM]
SMILES | KDM4E inh | Tau fibril ThT | Tau fluor counter | Tau FP inhib | PNC inhibitor | NPSR antagonist
O=C(O)c1ccccc1-c1c2cc(Br)c(=O)cc-2oc2[c]([Hg])c(O)c(Br)cc12 | 5µM* | ? | ? | ? | . | .
COc1ccc(Cn2c(N)c(C(=O)NCc3ccco3)c3nc4ccccc4nc32)cc1 | ? | 20µM* | ? | -6% | 32 | ?
Cc1nc2ccccc2c(=O)n1-c1cccc(O)c1 | 8% | 1% | -1% | 1% | -107* | 0%[46.1 µM]
CCCN1CCc2cc(O)cc3c2C1Cc1ccc(O)c(O)c1-3 (stereo unspecified) | ? | 16µM* | 16µM*[quencher] | 35µM* | . | ?
Oc1ccccc1O | 14µM* | ? | ? | ? | . | 3%[46.1 µM]
Cc1ccc(/C=C2/C(=O)NC(=O)N(CCc3ccc(F)cc3)C2=O)o1 | -8% | ? | -5% | -5% | ? | ?
O=C(NCc1ccc2c(c1)CCN2C(=O)c1ccccc1)Nc1cccc(C(F)(F)F)c1 | . | 2% | ? | ? | . | .
C=C1C(O)C2OC3(CCC(/C=C/C(C)C4CC(C)=CC5(OC(CC(C)(O)C(=O)O)CCC5O)O4)O3)CCC2OC1C(O)CC(C)C1OC2(CCCCO2)CCC1C (stereo unspecified) | . | -6%[2.31 µM] | -9%[2.34 µM] | ? | . | .
CCN1C(=O)C(=C/C=C/c2ccco2)C(=O)N(CC)C1=S | 16µM* | 16µM* | -13% | ? | -1 | -8%[46.1 µM]
Cc1ccc(-c2nnc(Nc3ccc(OC(F)(F)Cl)cc3)c3ccccc23)cc1S(=O)(=O)NC(C)(C)CO | . | -1% | ? | ? | . | .
CCc1ccc2nc(N3CCC(C(=O)N4CCC5(CC4)OCCO5)CC3)sc2c1 | 3% | ? | -23% | -9% | . | 2%
CCOC(=O)c1ccc(N2CCN(c3ccccc3F)CC2)c(NC(=O)Nc2ccc(Cl)c(Cl)c2)c1 | . | 10% | -19% | ? | . | .
